Results taken from PubChem BioAssay (NCATS).
Inconclusive results are not listed. Entries that show only a call come without a potency. Active and inactive are the calls of the source. Calls come from the whole dose curve; as a rule, active = well fitted inhibition curve with a large enough effect; inconclusive = small, poorly fitted or top-dose-only effect; inactive = flat fitted curve, though single readings scatter.

Assays:
[1] = molecular target: Calcium and integrin-binding protein 1 (Homo sapiens) (UniProt Q99828); assay: Primary qHTS for Identification of Calcium Integrin Binding Protein 1 (CIB1) Competitor (AID 1508620); details: CIB1-GST / FITC-alphaIIb peptide fluorescence polarization; series mostly up to 114 µM;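 note: GST tagged CIB1 binding a fluorescein labelled alphaIIb integrin peptide tracer; top concentration of the series differs between compounds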
Chain of Calcium and integrin-binding protein 1 (Homo sapiens) (Q99828 whole entry, looked up): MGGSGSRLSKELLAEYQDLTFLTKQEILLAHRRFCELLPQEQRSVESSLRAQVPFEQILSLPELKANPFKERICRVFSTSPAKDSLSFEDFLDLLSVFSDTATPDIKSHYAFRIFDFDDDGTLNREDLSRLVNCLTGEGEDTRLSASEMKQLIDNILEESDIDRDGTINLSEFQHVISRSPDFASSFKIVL
Outline: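 CIB1-GST (1 uM final) and compound incubated 15 min at room temperature before adding FITC-alphaIIb peptide tracer (100 nM final). Competition for binding read by fluorescence polarization (ex 480, em 540) after another 15 min at room temperature.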

[2] = Primary qHTS for inhibitors of nuclear receptor binding SET domain protein 2 (NSD2) in an isogenic RCH-ACV NSD2 p.E1099K mutant (9B) (AID 1645876); details: RCH-ACV (leukaemia line) NSD2 E1099K (9B) viability, CellTiter-Glo, 72 h; series mostly up to 44.9 µM; note: nearly all actives have a fitted effect of over 70% in size; note: potency is the fitted concentration of half-maximal effect

Row | SMILES | Potency [1] | Potency [2]
1 | CC(=O)OC1C(OC(=O)c2ccccc2)C2C(C)(C)CC(=O)CC2(C)C23CCC(C)(C2)C(O)CC13 (stereo not drawn) | inactive | inactive
2 | CC1=C(CCC(C)CC(=O)O)[C@@]2(C)CCCC(C)(C)C2CC1=O (stereo partly drawn) | inactive | inactive
3 | Cc1cc(Cl)ccc1COc1ccnn1-c1cc(C(=O)O)ccn1 | inactive | inactive
4 | CC1(C)CC2C=C(C(=O)O)C3COC(=O)C(O)(CO)C23C1 (stereo not drawn) | inactive | inactive
5 | COc1ccc([C@@H]2OC[C@H]3[C@@H]2CO[C@@H]3c2ccc(OC3OC(CO)C(O)C(O)C3O)c(OC)c2)cc1OC (stereo partly drawn) | inactive | inactive
6 | CC1=CC(=O)CC(C)(C)C1CCC(C)O[C@@H]1O[C@H](CO[C@@H]2OC[C@@H](O)[C@H](O)[C@H]2O)[C@@H](O)[C@H](O)[C@H]1O (stereo partly drawn) | inactive | inactive
7 | O=C(O)c1cc2cccc([N+](=O)[O-])c2[nH]1 | inactive | inactive
8 | CN(C)c1ccc2c(c1)OC(N)=C(C#N)C2c1cccc(C(F)(F)F)c1 (stereo not drawn) | inactive | 817 nM (active)
9 | COc1ccccc1NC(=O)OCC1CCN(C(=O)OC(C)(C)C)CC1 | inactive | inactive
